The values below come from PubChem BioAssay (EPA / NIEHS).

Inconclusive results are not listed. Activity calls are given as the source filed them. How the source made its calls, unless noted: active means hit-call score of the fitted dose curve at least 0.9, where 1 is the maximum; inactive means score below 0.9.

Assay [1] is described as follows: ATG_TAL_CIS: Attagene CIS-FACTORIAL HepG2 Assay for human TAL Basal Promoter (AID 2282966).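 Further: background control endpoint measuring basal TAL promoter reporter mRNA not a specific factor.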 The settings on record: HepG2 Attagene cis-factorial TAL promoter reporter; actives raise or lower the signal. A digest of the protocol: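 Readout: reporter mRNA, fluorescence by CE. System: HepG2, transient multi-reporter transfection, endogenous TF activity. Exposure: 24 h. Analysis: bidirectional, DMSO-normalized; background control.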

A short description of assay [2]: ATG_TGFb_CIS: Attagene CIS-FACTORIAL HepG2 Assay for human Transforming Growth Factor (TGF) (AID 2282967). The settings on record: HepG2 Attagene CIS TGFb reporter, mRNA transcription; actives raise or lower the signal. In a few lines: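 Liver HepG2 line, cis-factorial reporter panel, 24 h dosing. Quantitation: RT-PCR products labeled with 6-FAM, cut with HpaI, resolved by capillary electrophoresis; DMSO-referenced bidirectional analysis.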

Assay [3] in a line: ATG_VDRE_CIS: Attagene CIS-FACTORIAL HepG2 Assay for human Vitamin D Receptor Element (VDRE) (AID 2282968). The settings on record: HepG2 VDRE cis-reporter transcription, actives raise or lower the signal. A digest of the protocol: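 Reporter mRNA induction, quantified by capillary electrophoresis of fluorescently labelled RT-PCR products, was read 24 h after dosing HepG2 cells carrying transiently transfected cis-regulated reporter units; gain or loss relative to DMSO.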

Assay [4] is described as follows: ATG_GAL4_TRANS: Attagene TRANS-FACTORIAL HepG2 Assay for GAL4 (Internal Marker) (AID 2282976; active means hit-call score of the fitted dose curve at least 0.9, where 1 is the maximum). The settings on record: HepG2 Attagene TRANS GAL4 internal marker reporter. In a few lines: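 Fluorescence from capillary electrophoresis of labelled RT-PCR products quantifies reporter mRNA induction after 24 h dosing of HepG2 cells carrying transfected GAL4-UAS reporter transcription units. Vehicle DMSO serves as baseline.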

Assay [5] addresses Bile acid receptor (Homo sapiens) (UniProt Q96RI1). As to the kind of experiment: ATG_FXR_TRANS: Attagene TRANS-FACTORIAL HepG2 Assay for Farnesoid X Receptor (FXR) (AID 2282979; active means hit-call score of the fitted dose curve at least 0.9, where 1 is the maximum;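 further: hits raise reporter mRNA above DMSO so AC50 marks FXR activation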). The settings on record: HepG2 Attagene TRANS FXR-GAL4 reporter transcription. In a few lines:
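Chimeric FXR-GAL4 activity in transiently transfected human HepG2 liver cells is scored as induction of reporter mRNA after 24 h of dosing. Detection uses RT-PCR with fluorescent labelling and capillary electrophoresis, with DMSO serving as baseline.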

In assay [6] the target is Oxysterols receptor LXR-beta (Homo sapiens) (UniProt P55055). As to the kind of experiment: ATG_LXRb_TRANS: Attagene TRANS-FACTORIAL HepG2 Assay for human Liver X Receptor beta (LXRb) (AID 2282981; active means hit-call score of the fitted dose curve at least 0.9, where 1 is the maximum). The settings on record: HepG2 Attagene TRANS GAL4-LXRb reporter, mRNA. A digest of the protocol:
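Transient transfection HepG2 (multiplexed RTUs, GAL4-UAS); NR-Gal4 chimera; 24 h exposure; RNA → RT-PCR → 6-FAM primer extension → HpaI → CE; increase vs DMSO.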

Assay [7] can be described thus: ATG_M_06_TRANS: Attagene TRANS-FACTORIAL HepG2 Assay for M06 Transcription Factor (Internal Marker) (AID 2282983; active means hit-call score of the fitted dose curve at least 0.9, where 1 is the maximum;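 further: reporter transcript level by RT-PCR then capillary electrophoresis fluorescence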). The settings on record: HepG2 Attagene TRANS M06 internal marker reporter. A digest of the protocol: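 Measured by capillary electrophoresis of fluorescently labelled RT-PCR products, this endpoint reflects reporter mRNA in HepG2 cells harbouring exogenous NR-GAL4 reporter constructs after 24 h exposure, with DMSO as baseline.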

For assay [8], the target named is Transcriptional activator Myb (Homo sapiens) (UniProt P10242). As to the kind of experiment: ATG_Myb_CIS: Attagene CIS-FACTORIAL HepG2 Assay for human Myeloblastosis (Myb) Proto-Oncogene Transcription Factor (AID 2282986). As to conditions: HepG2 Attagene CIS-FACTORIAL Myb reporter transcription; actives raise or lower the signal. A digest of the protocol: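 Transiently transfected HepG2 cells carrying a multiplexed cis-promoter reporter set report endogenous Myb activity after 24 h compound exposure. Reporter mRNA is read by RT-PCR with capillary electrophoresis of fluorescent products, fitted bidirectionally against DMSO.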

Assay [9] concerns the target Nuclear respiratory factor 1 (Homo sapiens) (UniProt Q16656). As to the kind of experiment: ATG_NRF1_CIS: Attagene CIS-FACTORIAL HepG2 Assay for human Nuclear Respiratory Factor 1 (NRF1) Orphan Gene (AID 2282987). The settings on record: HepG2 NRF1 cis-element reporter, Attagene multiplex; actives raise or lower the signal. In a few lines: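 HepG2 cells transiently transfected with multiple cis-regulated reporter units, exposed 24 h. Reporter mRNAs measured by RT-PCR, fluorescent labelling, HpaI digestion and capillary electrophoresis; bidirectional fitting against DMSO.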

Assay [10] has as its target X-box-binding protein 1 (Homo sapiens) (UniProt P17861). The assay can be described thus: ATG_Xbp1_CIS: Attagene CIS-FACTORIAL HepG2 Assay for human X-box Binding Protein 1 (XBP1) (AID 2282972). The settings on record: HepG2 XBP1 cis-element reporter, Attagene multiplex; actives raise or lower the signal. A digest of the protocol: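 HepG2, transient MRTU transfection (cis-promoter driven), 24 h compound exposure. Total RNA → oligo(dT) RT → PCR → 6-FAM labeling → HpaI cut → CE. Bidirectional fit vs DMSO.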

Assay [11] has as its target Glucocorticoid receptor (Homo sapiens) (UniProt P04150). As to the kind of experiment: ATG_GR_TRANS: Attagene TRANS-FACTORIAL HepG2 Assay for human Glucocorticoid Receptor (GR) (AID 2282978; active means hit-call score of the fitted dose curve at least 0.9, where 1 is the maximum;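 further: activators score as hits since higher reporter transcript over DMSO is fitted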). The settings on record: HepG2 Attagene TRANS GR reporter, mRNA transcription. A digest of the protocol:
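HepG2 cells transiently transfected with GAL4-UAS reporter units and exogenous GR-Gal4 chimera, dosed 24 h. Reporter mRNA by RT-PCR, FAM labeling, HpaI digest and capillary electrophoresis; gain-of-signal fit versus DMSO.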

In assay [12] the target is Oxysterols receptor LXR-alpha (Homo sapiens) (UniProt Q13133). The assay can be described thus: ATG_LXRa_TRANS: Attagene TRANS-FACTORIAL HepG2 Assay for human Liver X Receptor alpha (LXRa) (AID 2282980; active means hit-call score of the fitted dose curve at least 0.9, where 1 is the maximum). The settings on record: HepG2 Attagene TRANS reporter, LXRa transactivation. A digest of the protocol:
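Transient HepG2 transfectants, 24 h dosing, RT-PCR/CE mRNA reporter quantitation; gain-of-signal vs DMSO.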

Assay [13] addresses Nuclear receptor subfamily 4 group A member 2 (Homo sapiens) (UniProt P43354). As to the kind of experiment: ATG_NURR1_TRANS: Attagene TRANS-FACTORIAL HepG2 Assay for human Nuclear Receptor Related Protein 1 (NURR1) (AID 2282985; active means hit-call score of the fitted dose curve at least 0.9, where 1 is the maximum). As to conditions: HepG2 Attagene TRANS reporter, mRNA readout. A digest of the protocol: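 Transient transfection of HepG2, human liver cells, with multiple GAL4-UAS reporter transcription units. Cells dosed 24 h, RNA isolated, reverse-transcribed, PCR-amplified, FAM-labelled, HpaI-digested, sized by capillary electrophoresis. DMSO served as negative control.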

Assay [14] can be described thus: ATG_NFI_CIS: Attagene CIS-FACTORIAL HepG2 Assay for human Nuclear Factor I (NFI) (AID 2282989). The settings on record: HepG2 cis-regulatory reporter, NFI response element transcription; actives raise or lower the signal. In a few lines: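 Transfected HepG2 liver cells, exposed 24 h, supplied total RNA for oligo(dT) reverse transcription and reporter-specific PCR. Labelled, HpaI-cut fragments were sized by capillary electrophoresis; DMSO set the baseline for bidirectional fitting.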

Assay [15] is described as follows: ATG_M_32_TRANS: Attagene TRANS-FACTORIAL HepG2 Assay for M32 Transcription Factor (Internal Marker) (AID 2282984; active means hit-call score of the fitted dose curve at least 0.9, where 1 is the maximum;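 further: transcript level of a background control reporter unit measured by RT-PCR and capillary electrophoresis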). As to conditions: HepG2 Attagene TRANS M32 internal marker reporter. A digest of the protocol: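 Measures reporter mRNA induction in human HepG2 liver cells after 24 h chemical treatment. Transcripts from transiently transfected GAL4-UAS reporter units are amplified, fluorescently labelled and sized by capillary electrophoresis; gain of signal relative to DMSO.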

The nature of assay [16]: ATG_M_19_TRANS: Attagene TRANS-FACTORIAL HepG2 Assay for M19 Transcription Factor (Internal Marker) (AID 2282974; active means hit-call score of the fitted dose curve at least 0.9, where 1 is the maximum). As to conditions: HepG2 Attagene TRANS-FACTORIAL M19 internal marker reporter. In a few lines:
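HepG2 transiently transfected with GAL4-UAS multiplex reporter constructs, exposed 24 h; reporter RNA quantified by RT-PCR, 6-FAM labeling, HpaI digestion and capillary electrophoresis; internal background marker fitted upward versus DMSO.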

In assay [17] the target is Hepatocyte nuclear factor 4-alpha (Homo sapiens) (UniProt P41235). The assay can be described thus: ATG_HNF4a_TRANS: Attagene TRANS-FACTORIAL HepG2 Assay for human Hepatocyte Nuclear Factor 4 alpha (HNF4a) (AID 2282982; active means hit-call score of the fitted dose curve at least 0.9, where 1 is the maximum). The settings on record: HepG2 HNF4a transactivation reporter, mRNA readout. In a few lines: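 Readout is fluorescent reporter-transcript fragments resolved by capillary electrophoresis after RT-PCR from HepG2 cells dosed for 24 h. Cells carried transfected GAL4-UAS reporter constructs measuring exogenous NR-GAL4 chimera activity; DMSO served as baseline.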
Chain of Hepatocyte nuclear factor 4-alpha (Homo sapiens) (P41235 whole entry, looked up, the tested form may be a part): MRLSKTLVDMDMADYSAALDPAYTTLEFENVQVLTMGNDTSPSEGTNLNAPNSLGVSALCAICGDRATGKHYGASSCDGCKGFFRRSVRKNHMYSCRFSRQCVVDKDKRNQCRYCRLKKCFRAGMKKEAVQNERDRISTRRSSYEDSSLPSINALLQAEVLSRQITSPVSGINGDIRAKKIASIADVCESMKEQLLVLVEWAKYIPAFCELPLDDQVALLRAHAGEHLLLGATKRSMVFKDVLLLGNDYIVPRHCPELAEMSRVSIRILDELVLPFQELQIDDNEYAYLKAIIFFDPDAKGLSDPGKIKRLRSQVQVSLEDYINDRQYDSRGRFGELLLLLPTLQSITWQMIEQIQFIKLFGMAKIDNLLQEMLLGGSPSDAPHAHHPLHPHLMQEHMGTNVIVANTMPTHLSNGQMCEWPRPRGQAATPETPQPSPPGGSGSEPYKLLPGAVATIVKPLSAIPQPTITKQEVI

Chain of Nuclear receptor subfamily 4 group A member 2 (Homo sapiens) (P43354 whole entry, looked up, the tested form may be a part): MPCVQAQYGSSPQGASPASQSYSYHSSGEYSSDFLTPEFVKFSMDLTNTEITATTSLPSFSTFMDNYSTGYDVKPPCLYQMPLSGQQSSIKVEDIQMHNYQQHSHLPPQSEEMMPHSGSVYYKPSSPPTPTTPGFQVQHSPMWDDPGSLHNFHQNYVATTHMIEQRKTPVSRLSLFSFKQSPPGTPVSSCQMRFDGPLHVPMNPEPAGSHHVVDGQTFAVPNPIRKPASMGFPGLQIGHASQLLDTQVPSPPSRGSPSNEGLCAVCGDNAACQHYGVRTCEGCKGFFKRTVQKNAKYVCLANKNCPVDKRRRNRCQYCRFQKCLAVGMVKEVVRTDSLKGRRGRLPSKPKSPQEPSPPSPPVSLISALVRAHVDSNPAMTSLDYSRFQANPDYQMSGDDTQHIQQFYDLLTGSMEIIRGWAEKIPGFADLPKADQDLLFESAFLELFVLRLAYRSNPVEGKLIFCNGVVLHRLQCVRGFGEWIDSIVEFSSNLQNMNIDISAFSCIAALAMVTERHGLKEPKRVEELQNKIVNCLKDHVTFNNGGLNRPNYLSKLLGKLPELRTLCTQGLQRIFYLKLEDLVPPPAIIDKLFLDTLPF
Chain of Oxysterols receptor LXR-alpha (Homo sapiens) (Q13133 whole entry, looked up): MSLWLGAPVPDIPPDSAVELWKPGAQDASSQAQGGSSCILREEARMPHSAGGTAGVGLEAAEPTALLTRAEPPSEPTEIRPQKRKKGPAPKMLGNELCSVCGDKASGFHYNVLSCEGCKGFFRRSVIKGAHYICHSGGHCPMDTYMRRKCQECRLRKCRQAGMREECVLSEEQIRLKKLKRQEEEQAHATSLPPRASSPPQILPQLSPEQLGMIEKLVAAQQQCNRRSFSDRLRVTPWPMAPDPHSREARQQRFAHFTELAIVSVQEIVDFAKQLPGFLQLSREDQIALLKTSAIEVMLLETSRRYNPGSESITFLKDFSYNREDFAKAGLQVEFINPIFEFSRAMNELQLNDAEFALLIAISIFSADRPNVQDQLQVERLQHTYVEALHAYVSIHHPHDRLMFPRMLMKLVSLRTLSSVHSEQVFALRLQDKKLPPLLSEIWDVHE
Chain of Transcriptional activator Myb (Homo sapiens) (P10242 whole entry, looked up): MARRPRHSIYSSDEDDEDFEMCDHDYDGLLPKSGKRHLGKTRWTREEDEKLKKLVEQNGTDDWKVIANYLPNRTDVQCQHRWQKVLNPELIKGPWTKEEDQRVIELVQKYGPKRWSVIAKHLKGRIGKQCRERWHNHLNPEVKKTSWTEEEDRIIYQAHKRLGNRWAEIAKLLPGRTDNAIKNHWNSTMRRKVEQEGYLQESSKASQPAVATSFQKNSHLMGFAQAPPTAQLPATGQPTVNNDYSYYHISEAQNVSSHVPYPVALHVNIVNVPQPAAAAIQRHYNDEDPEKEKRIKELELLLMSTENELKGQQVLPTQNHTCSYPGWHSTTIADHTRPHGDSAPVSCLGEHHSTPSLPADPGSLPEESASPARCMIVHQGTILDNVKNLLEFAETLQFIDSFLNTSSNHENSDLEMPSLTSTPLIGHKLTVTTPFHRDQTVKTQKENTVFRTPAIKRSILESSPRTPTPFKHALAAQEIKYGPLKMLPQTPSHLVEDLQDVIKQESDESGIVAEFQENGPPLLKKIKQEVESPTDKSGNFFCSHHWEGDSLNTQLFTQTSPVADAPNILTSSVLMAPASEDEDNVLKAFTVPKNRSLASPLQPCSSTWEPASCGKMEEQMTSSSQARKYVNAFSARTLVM
Chain of Oxysterols receptor LXR-beta (Homo sapiens) (P55055 whole entry, looked up, the tested form may be a part): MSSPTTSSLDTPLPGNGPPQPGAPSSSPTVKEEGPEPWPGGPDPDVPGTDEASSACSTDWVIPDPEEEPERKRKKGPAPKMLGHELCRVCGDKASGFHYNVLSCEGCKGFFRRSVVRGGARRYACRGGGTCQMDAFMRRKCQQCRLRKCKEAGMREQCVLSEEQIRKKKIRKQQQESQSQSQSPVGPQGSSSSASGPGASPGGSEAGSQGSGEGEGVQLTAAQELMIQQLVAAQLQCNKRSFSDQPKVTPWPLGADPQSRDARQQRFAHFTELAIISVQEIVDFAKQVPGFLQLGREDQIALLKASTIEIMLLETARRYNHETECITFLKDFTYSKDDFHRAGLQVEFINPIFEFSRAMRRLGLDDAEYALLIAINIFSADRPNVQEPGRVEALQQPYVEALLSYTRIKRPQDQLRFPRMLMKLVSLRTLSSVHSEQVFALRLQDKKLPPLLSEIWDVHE
Chain of Nuclear respiratory factor 1 (Homo sapiens) (Q16656 whole entry, looked up): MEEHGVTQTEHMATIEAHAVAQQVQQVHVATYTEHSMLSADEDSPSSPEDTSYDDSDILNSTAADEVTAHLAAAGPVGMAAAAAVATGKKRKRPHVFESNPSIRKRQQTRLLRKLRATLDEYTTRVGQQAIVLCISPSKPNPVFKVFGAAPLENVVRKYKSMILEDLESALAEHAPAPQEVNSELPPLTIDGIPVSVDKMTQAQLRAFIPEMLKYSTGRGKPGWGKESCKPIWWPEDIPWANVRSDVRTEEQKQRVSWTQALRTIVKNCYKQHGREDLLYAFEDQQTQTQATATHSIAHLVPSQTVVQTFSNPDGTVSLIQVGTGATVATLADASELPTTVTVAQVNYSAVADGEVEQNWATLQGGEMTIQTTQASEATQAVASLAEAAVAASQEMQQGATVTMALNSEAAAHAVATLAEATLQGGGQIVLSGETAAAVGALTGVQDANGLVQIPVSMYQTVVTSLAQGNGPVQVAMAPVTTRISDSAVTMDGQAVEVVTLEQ
Chain of Glucocorticoid receptor (Homo sapiens) (P04150 whole entry, looked up, the tested form may be a part): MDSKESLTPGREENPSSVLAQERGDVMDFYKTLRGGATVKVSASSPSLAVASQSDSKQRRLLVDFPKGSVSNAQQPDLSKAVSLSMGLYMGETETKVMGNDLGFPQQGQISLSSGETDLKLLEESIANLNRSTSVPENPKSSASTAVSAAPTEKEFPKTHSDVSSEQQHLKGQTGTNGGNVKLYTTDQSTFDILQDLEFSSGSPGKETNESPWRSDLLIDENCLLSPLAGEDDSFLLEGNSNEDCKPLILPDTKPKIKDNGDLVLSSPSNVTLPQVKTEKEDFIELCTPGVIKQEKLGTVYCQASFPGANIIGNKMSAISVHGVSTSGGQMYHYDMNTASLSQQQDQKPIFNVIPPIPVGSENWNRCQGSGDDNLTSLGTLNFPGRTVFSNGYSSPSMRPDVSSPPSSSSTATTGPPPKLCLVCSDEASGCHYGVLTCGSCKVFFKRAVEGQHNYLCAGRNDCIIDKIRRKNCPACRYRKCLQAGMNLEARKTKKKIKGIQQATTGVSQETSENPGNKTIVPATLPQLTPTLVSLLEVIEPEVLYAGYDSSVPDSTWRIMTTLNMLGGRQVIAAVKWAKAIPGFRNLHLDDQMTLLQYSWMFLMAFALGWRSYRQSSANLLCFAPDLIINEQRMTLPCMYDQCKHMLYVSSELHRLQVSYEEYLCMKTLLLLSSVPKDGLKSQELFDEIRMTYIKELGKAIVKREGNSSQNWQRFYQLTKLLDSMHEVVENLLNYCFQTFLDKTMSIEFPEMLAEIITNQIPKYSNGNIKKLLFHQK
Chain of X-box-binding protein 1 (Homo sapiens) (P17861 whole entry, looked up): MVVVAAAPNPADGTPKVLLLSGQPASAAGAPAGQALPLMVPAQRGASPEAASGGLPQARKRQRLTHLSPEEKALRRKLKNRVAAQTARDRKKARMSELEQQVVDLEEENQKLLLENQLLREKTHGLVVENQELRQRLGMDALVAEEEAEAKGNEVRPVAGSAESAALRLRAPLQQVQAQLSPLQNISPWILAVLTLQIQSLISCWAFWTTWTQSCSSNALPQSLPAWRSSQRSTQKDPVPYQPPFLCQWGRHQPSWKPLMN
Chain of Bile acid receptor (Homo sapiens) (Q96RI1 whole entry, looked up, the tested form may be a part): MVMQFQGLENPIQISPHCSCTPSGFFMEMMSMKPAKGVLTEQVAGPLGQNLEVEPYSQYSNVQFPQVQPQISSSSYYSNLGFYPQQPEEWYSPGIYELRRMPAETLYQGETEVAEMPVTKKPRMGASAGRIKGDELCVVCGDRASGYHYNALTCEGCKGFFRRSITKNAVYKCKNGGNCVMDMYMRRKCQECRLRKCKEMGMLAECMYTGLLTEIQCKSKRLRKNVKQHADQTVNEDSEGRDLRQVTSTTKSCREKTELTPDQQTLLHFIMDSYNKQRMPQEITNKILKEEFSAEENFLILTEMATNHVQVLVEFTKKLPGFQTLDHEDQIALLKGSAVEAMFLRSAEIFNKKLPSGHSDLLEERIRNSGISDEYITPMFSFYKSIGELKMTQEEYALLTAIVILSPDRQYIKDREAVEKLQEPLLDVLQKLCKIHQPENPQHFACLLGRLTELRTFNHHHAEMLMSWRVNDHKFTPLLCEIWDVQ

As for `C=C(CC(=O)O)C(=O)O`, the outcome in [1], in assay [2], in [3], in assay [4], in [5] and in assay [6] was inactive. Also, the result in assay [7], in assay [8] and in assay [9] was inactive.

On to `c1ccc(CN(Cc2ccccc2)Cc2ccccc2)cc1`, for which the call in assay [1], in [2], in [3], in assay [10], in assay [11] and in [12] was inactive. Also, the outcome in assay [6], in assay [7], in assay [13], in [8], in [9] and in assay [14] was inactive.

Regarding `CN(c1nccc(=O)[nH]1)C1CCN(c2nc3ccccc3n2Cc2ccc(F)cc2)CC1`, the call in [1], in [2], in [10], in assay [12], in assay [6] and in assay [7] was inactive. For the same compound, the result in assay [15], in [13], in assay [8], in [9] and in assay [14] was inactive. Also, the AC50 (usually the midpoint of the concentration-response curve, whichever way the signal moves) in [3] was 9.35 µM (active).

Consider `COc1ccc(CCO)cc1`, for which the outcome in assay [1], in assay [2], in [3], in [16], in assay [4] and in [11] was inactive. The result in assay [12], in assay [6], in [8], in [9] and in assay [14] was inactive.

`O=C1NC2NC(=O)NC2N1` (stereo not given): the compound was classed as inactive in assay [1], in assay [2], in [3], in assay [16], in assay [4] and in assay [6]. Besides, the call in assay [17], in [7], in assay [13], in assay [8], in assay [9] and in [14] was inactive.

Take `Nc1c(S(=O)(=O)O)cc(Br)c2c1C(=O)c1ccccc1C2=O`: the compound was classed as inactive in assay [1], in [2], in assay [12], in [7], in assay [13] and in assay [8]. Moreover, the outcome in assay [9] and in [14] was inactive. In assay [3], the concentration at half-maximal activity (AC50) was 72.4 µM (active).
